Data as given in PubChem BioAssay (NCATS).
Inconclusive results are not listed. Entries that show only a call come without a potency. Active and inactive are the calls of the source. The call rests on the fitted dose curve; in most records, active means well fitted inhibition curve with a large enough effect; inconclusive means small, poorly fitted or top-dose-only effect; inactive means flat fitted curve, though single readings scatter. Where a SMILES comes first, the peptide text is derived from it. Bridges are numbered along the chain shown (N, C = ends). [ ]: non-standard residue; d: D form. The star is where a group is joined. X1 = CC[C@@H](C)[C@@H](N)C1=N[C@H](C(=O)*)CS1; d(aIle) = CC[C@H](C)[C@@H](N)C(=O)O; dOrn = NCCC[C@@H](N)C(=O)O

test: P-glycoprotein substrates identified in KB-8-5-11 adenocarcinoma cell line, qHTS therapeutic library screen (AID 1346987); details: KB-8-5-11 (P-gp overexpressing) viability, CellTiter-Glo, 72 h; series mostly up to 44.5 µM; further: nearly all actives have a fitted effect of over 65% in size
In short: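 Human cervical adenocarcinoma KB-8-5-11 cells, selected in colchicine to over-express P-gp and assayed without it, were exposed for 72 h to titrated compounds. An ATP-based luminescent viability signal gave AC50.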
Potency means the concentration at half of the fitted maximal effect.

SMILES | Potency
CC(C)CCC[C@@H](C)[C@H]1CC[C@H]2[C@@H]3CC=C4C[C@@H](O)CC[C@]4(C)[C@H]3CC[C@]12C | inactive
Cc1ccc(C(C)(C)c2ccc(C)cc2)cc1 | inactive
O=C(O)/C=C/C(=O)Nc1ccc(S(=O)(=O)Nc2nccs2)cc1 | inactive
CNC(C)CCC=C(C)C (centres undefined) | inactive
CC(C)[C@H](N)C(=O)OCC(CO)OCn1cnc2c(=O)[nH]c(N)nc21 (some centres undefined) | inactive
Cc1c(C)c2c(c(C)c1OC(=O)CCC(=O)O)CC[C@@](C)(CCC[C@H](C)CCC[C@H](C)CCCC(C)C)O2 | inactive
Cc1c(N)nc([C@H](CC(N)=O)NC[C@H](N)C(N)=O)nc1C(=O)N[C@H](C(=O)N[C@H](C)[C@@H](O)[C@H](C)C(=O)N[C@H](C(=O)NCCc1nc(-c2nc(C(=O)NCCCCN=C(N)N)cs2)cs1)[C@@H](C)O)[C@@H](O[C@@H]1O[C@@H](CO)[C@@H](O)[C@H](O)[C@@H]1O[C@H]1O[C@H](CO)[C@@H](O)[C@H](OC(N)=O)[C@@H]1O)c1cnc[nH]1 | inactive
N[C@H](CC(=O)O)C(=O)O | inactive
CC(CCc1ccc(O)cc1)NCC(O)c1ccc(O)cc1 (centres undefined) | inactive
O=C1c2ccccc2C(=O)C1c1ccc(Cl)cc1 | inactive
Nc1ncnc2c1ncn2CCOCP(=O)(O)O | inactive
COc1cc(S(C)=O)ccc1-c1nc2ncccc2[nH]1 (centres undefined) | inactive
OC[C@@H](O)C(O)[C@H](O)CO | inactive
CCN(CC)C(=O)[C@]1(c2ccccc2)C[C@@H]1CN | inactive
CC/C=C\C/C=C\C/C=C\C/C=C\C/C=C\CCCC(=O)O | inactive
CO[C@@]1(NC(=O)C2SC(=C(C(N)=O)C(=O)O)S2)C(=O)N2C(C(=O)O)=C(CSc3nnnn3C)CS[C@@H]21 (some centres undefined) | inactive
CO[C@@H]1[C@H](OC(=O)/C=C/C=C/C=C/C=C/C(=O)O)CC[C@]2(CO2)[C@H]1[C@@]1(C)O[C@@H]1CC=C(C)C | inactive

SMILES | Potency
NC[C@H]1O[C@H](O[C@H]2[C@H](O)[C@@H](O[C@H]3O[C@H](CO)[C@@H](O)[C@H](N)[C@H]3O)[C@H](N)C[C@@H]2N)[C@H](O)[C@@H](O)[C@@H]1O | inactive
C[C@@H]1C/C=C/C=C/C=C/C=C/[C@H](O[C@@H]2O[C@H](C)[C@@H](O)[C@H](N)[C@@H]2O)C[C@@H]2O[C@](O)(C[C@@H](O)C[C@H]3O[C@@H]3/C=C/C(=O)O1)C[C@H](O)[C@H]2C(=O)O | inactive
NS(=O)(=O)c1cc2c(cc1Cl)NC(Cc1ccccc1)NS2(=O)=O (centres undefined) | inactive
CCCCC | inactive
C(=C\c1ccncc1)/c1ccccc1 | inactive
CC1(C)[C@@H]2CC[C@@]1(C)[C@H](OC(=O)CSC#N)C2 | inactive
CCN1\C(=C/C=C/C=C/c2sc3ccccc3[n+]2CC)Sc2ccccc21 | 16.4 µM (active)
CCCCC[C@H](O)/C=C/[C@@H]1[C@H]2C/C(=C/CCCC(=O)O)O[C@H]2C[C@H]1O | inactive
CCCCCCCCCCCCCCCCCC(=O)OC[C@@H](O)[C@H]1OC[C@H](O)[C@H]1O | inactive
CC1CCCC(C)N1NC(=O)c1ccc(Cl)c(S(N)(=O)=O)c1 (centres undefined) | inactive
CNC(=O)OCc1cccc(COC(=O)NC)n1 | inactive
CCCCCCCCCCCCCCCCCC(=O)OCC(C)O (centres undefined) | inactive
Cc1cc(=O)c(C(=O)N[C@@H](C(=O)N[C@@H]2C(=O)N3C(C(=O)O)=C(CSc4nnnn4C)CS[C@H]23)c2ccc(O)cc2)c[nH]1 | inactive
C[C@@H]1NC(=O)[C@@H](N)CNC(=O)[C@H](C2CCNC(N)=N2)NC(=O)/C(=C/NC(N)=O)NC(=O)[C@H](CNC(=O)C[C@@H](N)CCCN)NC1=O (some centres undefined) | inactive
Cn1cc(NC(=O)c2cc(NC(=O)c3cc(NC=O)cn3C)cn2C)cc1C(=O)NCCC(=N)N | inactive
C=CCOc1ccc(CC(=O)O)cc1Cl | inactive
CC[C@@H](C)[C@@H](N)C1=N[C@H](C(=O)N[C@@H](CC(C)C)C(=O)N[C@@H](CCC(=O)O)C(=O)N[C@@H](C(=O)N[C@@H]2CCCCNC(=O)[C@@H](CC(N)=O)NC(=O)[C@@H](CC(=O)O)NC(=O)[C@@H](Cc3cnc[nH]3)NC(=O)[C@@H](Cc3ccccc3)NC(=O)[C@@H]([C@H](C)CC)NC(=O)[C@@H](CCCN)NC2=O)[C@@H](C)CC)CS1 (X1-LE[d(aIle)][dK][dOrn][dI][dF][dH][dD][dN]; lactam 4-C) | inactive
